Experimental data published in PubChem BioAssay AID1159580 (chemical genetic matrix, 2015).
The campaign covered roughly 5,500 compounds. About 2,000 (36%) were called active. Roughly 18% stayed inconclusive and do not appear here. No stated cut-off is given here; in the data, active means normalized growth mostly below about 0.91 (no sharp cut-off); inconclusive means no clear call, values can overlap the other calls; inactive means mostly above about 0.92. Some of the results follow.

Test: chemical genetic growth profiling, strain panel (AID 1159580);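 further: tested at 20 µM; growth read once vehicle control cultures reached saturation at 30 °C; 1 = growth at the plate median or of vehicle wells; lower values mean less growth of the strain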
Conditions: S. cerevisiae deletion strains, growth OD
[1] = locus YAL013W, strain DEP1, hits give low values
[2] = locus YBR229C, strain ROT2, hits give low values
[3] = locus YCL061C, strain MRC1, hits give low values
[4] = locus YDL101C, strain DUN1, hits give low values
[5] = locus YDL134C, strain PPH21, hits give low values
[6] = locus YDR150W, strain NUM1, hits give low values
[7] = locus YEL061C, strain CIN8, hits give low values
[8] = locus YGR078C, strain PAC10, hits give low values
[9] = locus YHR030C, strain SLT2, hits give low values
[10] = locus YHR087W, strain rtc3, hits give low values
[11] = locus YJL187C, strain SWE1, hits give low values
[12] = locus YJR043C, strain POL32, hits give low values
[13] = locus YJR075W, strain HOC1, hits give low values
[14] = locus YKL190W, strain CNB1, hits give low values
[15] = locus YLR039C, strain RIC1, hits give low values
[16] = locus YLR058C, strain SHM2 (second series), hits give low values
[17] = locus YLR085C, strain ARP6, hits give low values
[18] = locus YLR262C, strain YPT6, hits give low values
[19] = locus YML094W, strain GIM5, hits give low values
[20] = locus YMR219W, strain ESC1, hits give low values
[21] = locus YMR263W, strain SAP30, hits give low values
[22] = locus YNL153C, strain GIM3, hits give low values
[23] = locus YNL298W, strain CLA4 (second series), hits give low values
[24] = locus YNL322C, strain KRE1, hits give low values
[25] = locus YNR030W, strain Alg12, hits give low values
[26] = locus YPL055C, strain LGE1, hits give low values
[27] = locus YPL241C, strain CIN2, hits give low values
[28] = locus YPR135W, strain CTF4, hits give low values

Measured: normalized growth

S=C1NCN(CCN2CCCC2)CN1
inactive: [1] 1 | [2] 0.996 | [3] 0.988 | [4] 0.984 | [5] 0.975 | [6] 0.96 | [7] 1.03 | [8] 0.997 | [9] 1.04 | [10] 1.04 | [11] 1.01 | [12] 0.986 | [13] 0.997 | [14] 0.977 | [15] 0.991 | [16] 1.01 | [17] 0.98 | [18] 0.972 | [19] 1 | [20] 1.01 | [21] 1 | [22] 0.993 | [23] 0.987 | [24] 0.995 | [25] 0.994 | [26] 1.01 | [27] 0.973 | [28] 0.962

CCCCCCCCCCCCN1CNC(=S)NC1
inactive: [6] 0.846 | [15] 0.985 | [16] 0.988 | [18] 1.01 | [24] 0.956
active: [1] 0.804 | [2] 0.81 | [3] 0.68 | [4] 0.652 | [5] 0.451 | [7] 0.441 | [8] 0.813 | [9] 0.291 | [10] 0.767 | [11] 0.688 | [12] 0.727 | [13] 0.858 | [14] 0.515 | [17] 0.141 | [19] 0.513 | [20] 0.786 | [21] 0.782 | [22] 0.801 | [23] 0.325 | [25] 0.419 | locus YOL006C, strain TOP1, hits give low values 0.123 | [26] 0.541 | [27] 0.484 | [28] 0.382

Cn1c2c(c(=O)n(C)c1=O)CN(CCCCCCO)CN2
inactive: [1] 1 | [2] 1.01 | [3] 1.01 | [4] 1 | [5] 1.02 | [6] 0.982 | [7] 1.01 | [8] 0.999 | [9] 1.07 | [10] 1 | [12] 0.99 | [13] 1.01 | [14] 0.994 | [15] 1.02 | [16] 1 | [17] 1.1 | [18] 1.03 | [19] 1.05 | [20] 1 | [21] 1 | locus YMR307W, strain GAS1, hits give low values 1.04 | locus YNL128W, strain TEP1, hits give low values 1.01 | [22] 0.999 | [23] 1.1 | [24] 0.998 | [25] 1.04 | [26] 1.02 | [27] 1.05 | [28] 1.02
